# Assay results published in PubChem BioAssay AID720708 (National Center for Advancing Translational Sciences (NCATS), 2013).
# Out of some 360,000 compounds screened, about 660 (0.18%) were called active. Inconclusive results (about 2%) are left out. Many of the other results were omitted from the sample, so actives are more common in it than they were. A number with no mark means an inactive call. Calls come from the whole dose curve; as a rule, active = well fitted inhibition curve with a large enough effect; inconclusive = small, poorly fitted or top-dose-only effect; inactive = no such curve, though single readings can be large or run the other way.
# Biological target: Rap guanine nucleotide exchange factor 4 (Homo sapiens) (UniProt Q8WZA2)
# Sequence (Q8WZA2 whole entry, looked up): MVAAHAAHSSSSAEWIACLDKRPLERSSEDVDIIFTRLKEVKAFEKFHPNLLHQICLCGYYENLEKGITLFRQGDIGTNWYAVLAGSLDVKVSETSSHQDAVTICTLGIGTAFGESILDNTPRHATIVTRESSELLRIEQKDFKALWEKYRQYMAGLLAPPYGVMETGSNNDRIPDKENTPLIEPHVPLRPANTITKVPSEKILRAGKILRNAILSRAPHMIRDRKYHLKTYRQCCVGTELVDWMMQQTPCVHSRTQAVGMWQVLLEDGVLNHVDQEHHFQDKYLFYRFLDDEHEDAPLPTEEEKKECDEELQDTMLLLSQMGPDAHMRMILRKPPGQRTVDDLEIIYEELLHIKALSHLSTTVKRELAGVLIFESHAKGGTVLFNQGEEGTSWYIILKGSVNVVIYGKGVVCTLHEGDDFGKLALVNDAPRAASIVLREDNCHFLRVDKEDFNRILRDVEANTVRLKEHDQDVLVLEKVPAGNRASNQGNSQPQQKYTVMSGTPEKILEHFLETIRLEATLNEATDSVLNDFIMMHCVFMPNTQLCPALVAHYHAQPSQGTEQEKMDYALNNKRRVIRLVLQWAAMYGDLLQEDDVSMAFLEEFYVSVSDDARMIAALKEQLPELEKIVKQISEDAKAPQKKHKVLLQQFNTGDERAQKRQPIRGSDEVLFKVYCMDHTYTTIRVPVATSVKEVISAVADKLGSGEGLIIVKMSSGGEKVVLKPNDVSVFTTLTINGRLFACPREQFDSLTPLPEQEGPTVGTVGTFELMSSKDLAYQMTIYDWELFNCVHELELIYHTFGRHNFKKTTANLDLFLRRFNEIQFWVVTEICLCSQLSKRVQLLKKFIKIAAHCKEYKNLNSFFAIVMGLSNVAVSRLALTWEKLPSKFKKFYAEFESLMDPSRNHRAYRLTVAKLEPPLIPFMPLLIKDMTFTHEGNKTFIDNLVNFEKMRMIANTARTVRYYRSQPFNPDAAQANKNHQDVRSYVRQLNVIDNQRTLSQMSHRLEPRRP
# Experiment: qHTS for Antagonist of cAMP-regulated guanine nucleotide exchange factor 2 (EPAC2): primary screen; note: nearly all actives have a fitted effect of over 45% in size
# Details: EPAC2 GEF exchange of Rap1B-BODIPY-GDP, fluorescence; series mostly up to 114 µM; activity, negative = inhibition: at the top concentration
# % is set by controls: 0 for no effect and ±100 for the full control effect; potency is the fitted concentration of half-maximal effect.
SMILES,"activity, negative = inhibition",Potency
COc1ccc(Oc2cn[nH]c2-c2ccc(OC)cc2O)cc1,–,56.2 µM (active)
Cc1cc(C)cc(NC(=O)NC2CCN(CC(=O)Nc3cccc(Cl)c3C)CC2)c1,1.59%,–
O=C(c1cc(S(=O)(=O)N2CCOCC2)ccc1Cl)N1CCOCC1,2.76%,–
COCOCCn1cc(CN2CCS(=O)(=O)N(Cc3ccc(-c4cccc(N(C)C)c4)cc3)C(CC(C)C)C2=O)nn1 (centres undefined),-4.15%,–
CCCc1nn2c(=O)cc(CSCC(=O)Nc3cccc(C)c3)nc2s1,6.1%,–
COc1ccc(-c2cn[nH]c2-c2ccc(OC)cc2)cc1,-25.6%,–
COc1ccc(C2CC(=O)n3c(nc4ccccc43)S2)cc1OC (centres undefined),–,17.8 µM (active)
CC(=O)OCC(C)n1c(=O)c2ccccc2n1C(C)=O (centres undefined),2.88%,–
CN(Cc1ccccc1)C(=O)COc1ccccc1,6.28%,–
COc1ccc(CNC(=O)C(=O)NCC2OCCN2C(=O)c2ccc(OC)cc2)cc1 (centres undefined),-3.12%,–
CSc1ncccc1C(=O)OCc1ccc(Br)cc1,-18.6%,–
CCC1Nc2ncnc(N3CCN(c4ccccc4)CC3)c2N(Cc2ccc(Cl)cc2)C1=O (centres undefined),-9.37%,–
COc1ccccc1NC(=O)N1CCCC1C(=O)NCc1cccs1 (centres undefined),0.017%,–
O=C(CC1C(=O)NCCN1CC(c1ccccc1)c1ccccc1)NCCc1cn[nH]c1 (centres undefined),3.71%,–
CCc1c(-c2ccc(F)cc2)ncn1Cc1cccc(-c2ccccc2)c1,0.933%,–
CCN1CC=C2C(C#N)=C(N)C(C#N)(C#N)[C@H](c3ccoc3)[C@H]2C1,-4.17%,–
Cc1oc2cc(Br)c(O)c(Br)c2c1C(=O)c1ccccc1,–,28.2 µM (active)
CCOc1ccccc1Oc1cn[nH]c1-c1ccc(OC)cc1O,-10.8% [at 57.1 µM],–
Cc1csc(NC(=O)CSc2nc(=O)n(CCCN(C)C)c3c2CCC3)n1,-1.23%,–
COc1ccc(NC(=O)C(c2ccncc2)n2c(=O)c(-c3cc4ccccc4[nH]3)nc3ccccc32)cc1 (centres undefined),-10.2%,–
COc1cc(N)c(Cl)cc1C(=O)OCC(=O)c1ccc2c(c1)NC(=O)CO2,-6.76%,–
CCOC(=O)[C@]12CCCC=C1N(CCC1=CCCCC1)C(=O)[C@H](CC(=O)NCCCCc1ccccc1)C2,-10.5%,–
C[C@@H]1CN([C@@H](C)CO)S(=O)(=O)c2ccc(C#Cc3cccc(F)c3)cc2O[C@H]1CN(C)S(=O)(=O)c1cn(C)cn1,-4.79%,–
COc1cccc2c(N/N=C/c3ccco3)cc(C)nc12,–,12.6 µM (active)
FC(F)(F)c1cccc(-c2nc3ccccc3n2C(c2ccccc2)c2nc3ccccc3[nH]2)c1 (centres undefined),4.94%,–

SMILES,"activity, negative = inhibition",Potency
Cc1cccc(C)c1NC(=O)C(c1ccc(C(F)(F)F)cc1)n1c(=O)c(-c2ccco2)nc2ccccc21 (centres undefined),-16.5%,–
CCCCCNC(=O)C(c1ccc(OC)cc1)n1c(=O)c(-c2ccccc2)nc2ccccc21 (centres undefined),-4.54%,–
COCCn1nnnc1CN1CCC(NC(=O)Nc2cccc(OC)c2)CC1,1.59%,–
CC(=O)CSc1nc(CCc2ccccc2)c(C#N)c(=O)[nH]1,5.04%,–
C[C@H](CO)N1C[C@H](C)[C@@H](CN(C)C(=O)c2cnccn2)Oc2ncc(Br)cc2C1=O,6.89%,–
Cc1c(C(=O)NCC2CC2)sc(=O)n1Cc1cccc(F)c1,1.07%,–
Cc1cccc(C)c1NC1=NC(=S)N(c2ccc(N(C)C)cc2)C1(C)C,-0.385%,–
COc1cccc(C2CC(c3cccs3)=NN2C(=O)CSC2=NCCS2)c1OC (centres undefined),0.0512%,–
O=S(=O)(Nc1cccc(-c2ccc(N3CCOCC3)nn2)c1)c1ccc(Cl)c(Cl)c1,-13.3%,–
NC(=O)NC(=O)C(OC(=O)CCNS(=O)(=O)c1ccccc1)c1ccccc1 (centres undefined),-9.11%,–
CCOC(=O)N1CCN(Cc2nc3c(c(=O)n(C)c(=O)n3C)n2Cc2ccccc2)CC1,-1.88%,–
O=C(Nc1ccc2c(c1)OCCO2)C1c2ccccc2OCC(=O)N1Cc1ccccn1 (centres undefined),-1.56%,–
COc1cccc2c(C)c(C(=O)O)[nH]c12,0.659%,–
CCOc1ccc(S(=O)(=O)N2CCC(C(=O)NCc3ccccn3)CC2)cc1Cl,0.26%,–
CCC1CCCCN1CCNS(=O)(=O)c1ccc2c(c1)CCN2C(C)=O (centres undefined),-1.86%,–
Oc1c(Cl)cc(Cl)c(Cl)c1Cc1c(O)c(Cl)cc(Cl)c1Cl,–,31.6 µM (active)
CC1CCCC(NC(=O)CN2CCN(Cc3ccc(Cl)cc3)C2=O)C1C (centres undefined),-0.841%,–
COc1ccc(CN(C)C(=O)CC(c2ccccc2)c2ccccc2)cc1,–,50.1 µM (active)
CCN(c1ccccc1)S(=O)(=O)c1ccc2[nH]c(=O)[nH]c2c1,-7.42%,–
CN(CC1CCCO1)S(=O)(=O)c1ccc(C(=O)Nc2ccc([N+](=O)[O-])cc2)cc1 (centres undefined),-8.12%,–
Cc1ccc(C(=O)N[C@H](C(=O)N2CCN(c3ncccn3)CC2)C(C)C)cc1,38.4%,–
CC(C)(C)Cc1c(C2CCCCC2)nc2ccc(Br)cn12,-25%,–
COc1ccc(/C=C2\SC(=N)N(c3ccc(F)cc3)C2=O)cc1,0.0047%,–
CCN(CC)S(=O)(=O)c1cc([N+](=O)[O-])ccc1NNC(=O)Nc1ccccc1,-11.5%,–
Cc1cc(NC(=O)CN2CCC(O)(c3cccc(F)c3)CC2)no1,-3.78%,–

SMILES,"activity, negative = inhibition",Potency
COC(=O)c1cc2c(N)c(C(=O)c3ccc(Cl)cc3)sc2nc1C(OC)OC,–,79.4 µM (active)
Cc1c2cnn(-c3ccccc3)c(=O)c2c(C)n1CCCC(=O)N1CCN(C)CC1,-7.56%,–
Cc1ccc(Cl)cc1N1CCN(C(=O)c2cccc3c(=O)c(C)c(-c4ccccc4)oc23)CC1,–,12.6 µM (active)
N#CCOc1ccc(C2=NO[C@@H]3[C@@H]4C[C@@H]([C@H]5C(=O)N(c6ccc7c(c6)OCO7)C(=O)[C@@H]45)[C@H]23)cc1,-9.46%,–
CNC(=O)c1csc(Cc2c(Cl)sc3ccc(Cl)cc23)n1,–,8.91 µM (active)
N#C/C(C(=O)N1CCOCC1)=C1/SC(Cc2ccc(F)cc2)C(=O)N1c1ccccc1 (centres undefined),8.88%,–
Cc1ccc(-n2ncc3c2CC(C)(C)CC3NC(=O)CCc2cnn(C)c2)cc1 (centres undefined),-0.921%,–
Cc1ccc2cccc([N+](=O)[O-])c2n1,0.105%,–
Cc1cccc(N2CCN(C(=O)c3cnn4c(C(F)F)cc(-c5ccccc5)nc34)CC2)c1C,-2.11%,–
COC(=O)C[C@@H]1C=C[C@@H](NS(=O)(=O)c2cccc(OC)c2)[C@@H](CO)O1,-11%,–
OCCC#Cc1ccc(N2C(c3ccsc3)=Cc3ccc(F)cc3C2c2c[nH]c3ccccc23)cc1 (centres undefined),6.26%,–
O=c1[nH]c(SCc2cccc(F)c2)nc2ccccc12,1.6%,–
Cc1cc(C)nc(SC2CCCCC2NS(=O)(=O)c2ccc(Cl)cc2)n1 (centres undefined),-5.29%,–
CC(C)c1ccc(NC(=O)CCN2C(=O)c3ccc([N+](=O)[O-])cc3C2=O)cc1,4.46%,–
COc1ccc(N(C)S(=O)(=O)c2cccc3nsnc23)cc1,-26%,–
COc1ccc(S(=O)(=O)N[C@@H]2C=C[C@@H](CC(=O)N3CCc4ccccc4C3)O[C@@H]2CO)cc1,-5.82%,–
N#CC(C(N)=O)=C1CCC2(CC1)OCCCCO2,-0.483%,–
O=C(NCc1ccccc1)C1CNCC(C(=O)NCc2ccccc2)C1 (centres undefined),6.8%,–
O=c1cccc(-c2ccc(Br)cc2)o1,4.24%,–
CCOC(=O)N1CCN(C(=O)CSc2nc(C)nc3c2c(=O)n(C)c(=O)n3C)CC1,-1.46%,–
Nc1[nH]c(C(=O)c2ccccc2)c(-c2ccc(Br)cc2)c1C(=O)NC1CC1,-3.82%,–
Cc1[nH]c2ccccc2c1C(=O)c1cc([C@H](NC(=O)OC(C)(C)C)C(C)C)sc1N,-19.1%,–
C#CCOCCOCCOCCNc1nc(N2CCN(C(=O)[C@H](CCCCN)n3cc([C@@H](N)C(C)CC)nn3)CC2)nc(N2CCN(C(=O)[C@H](Cc3ccc(O)cc3)n3cc([C@@H](N)C(C)CC)nn3)CC2)n1 (some centres undefined),8.26%,–
CC1(C(=O)NCc2ccccc2)CSCC(=O)N1CCCn1ccnc1 (centres undefined),1.16%,–
CCC(CC)C(C(=O)NC1CCCC1)N1CCN(c2cc(C)nc3ccccc23)CC1 (centres undefined),0.749%,–

SMILES,"activity, negative = inhibition",Potency
CCN(C(=O)COC(=O)c1c(NC(C)=O)sc(C)c1C)C1CCS(=O)(=O)C1 (centres undefined),2.22%,–
CCOCCCNc1c(CC)c(C)c(C#N)c2nc3ccccc3n12,-11.1%,–
O=C1NC2(CCCCC2)N=C1c1ccccc1,6.31%,–
Cc1ccc2nc(NC(=O)CSc3nc(=O)n(CCCN(C)C)c4c3CCC4)sc2c1,–,79.4 µM (active)
COC(=O)[C@@]12C[C@@H](CC(=O)NCCCCc3ccccc3)C(=O)N(CCc3ccc(OC)c(OC)c3)C1=CCC(C)(C)C2,3%,–
COc1ccccc1N1CCN(C(=O)c2cc(=O)c3cc(C)cc(C)c3o2)CC1,3.53%,–
CC(C)C[C@H]1CN([C@@H](CC(C)C)CN2CCC[C@@H]2CN2C(=O)C(=O)NC[C@@H]2Cc2ccccc2)C(=O)C(=O)N1CCc1ccccc1,-25.2%,–
CC(=O)NNC(=O)c1csc(Cc2c(Cl)sc3ccc(Cl)cc23)n1,-15.8%,–
CN(C)c1ccc(NC(=O)c2ccncc2)c2ccccc12,4.4%,–
C#CCOCCOCCOCCNc1nc(N2CCN(C(=O)CCCCCCCCCCNC(=O)[C@H](CCCCN)n3cc(C)nn3)CC2)nc(N2CCN(C(=O)CCCCCCCCCCNC(=O)[C@H](CO)n3cc(CCCSC)nn3)CC2)n1,–,50.1 µM (active)
O=C(CSc1n[nH]c(-c2cccs2)n1)N1CCCCC1,6.58%,–
CC(C)Nc1ccc(-n2nc3ccccc3[n+]2[O-])cc1,-16.6%,–
COC(=O)C1=C[C@@H](C(=O)OC)[C@@H]2C3=C(C(=O)[C@]2(C)NC(=O)c2ccccc2)[C@H](C)n2c(=O)n(C)c(=O)n2[C@@H]3C1,4.54%,–
C=C1C(=O)OC2C1CCC(C)=CCCC1(C)OC21 (centres undefined),5.97%,–
C#CCOCCOCCOCCNc1nc(N2CCN(C(=O)[C@H](CO)n3cc([C@@H](N)C(C)C)nn3)CC2)nc(N2CCN(C(=O)[C@H](CCC(=O)O)n3cc([C@@H](N)[C@H](C)CC)nn3)CC2)n1,5.29%,–
COCc1cccc(-c2csc(C(O)c3ccc(F)cc3)n2)c1 (centres undefined),-6.83%,–
O=C(OC1CC2CC1[C@H]1CCCCN1C2=O)N1CCOCC1 (some centres undefined),0.539%,–
CCC(=O)NC(Nc1cc(C)ccn1)(C(F)(F)F)C(F)(F)F,-5.15%,–
CCOC(=O)[C@]12CCCC=C1N(CCC1=CCCCC1)C(=O)[C@H](CC(=O)N1CCN(C(=O)c3ccco3)CC1)C2,-0.87%,–
CCc1c(C)nc2c(OC)cccc2c1Cl,5.13%,–
C#CCOCCOCCOCCNc1nc(N2CCN(C(=O)C([C@@H](C)O)n3cc([C@@H](N)CCCCN)nn3)CC2)nc(N2CCN(C(=O)[C@H](CCCCN)n3cc(CN)nn3)CC2)n1 (some centres undefined),-4.66%,–
O=C(CCC(=O)n1ncc2ccccc21)NCc1ccccc1Cl,-5.43%,–
COc1ccc(C(=O)c2c(C)oc3cc([N+](=O)[O-])c(O)c([N+](=O)[O-])c23)cc1,-20.1%,–
NC(Cc1ccccc1)c1csc(Nc2cc(Oc3ccccc3)ncn2)n1 (centres undefined),2.53%,–
